12-LOX inh = blocks human arachidonate 12S-lipoxygenase; P18054; purified 12hLO, xylenol orange hydroperoxide absorbance; Potency, µM (doses to about 108 µM), inactives show top-dose activity change, negative = inhibition, actives largely listed as inhibitors; 580,000 tested, 1.1% active; AID 1671190; note: potency is the fitted concentration of half-maximal effect; % is set by controls: 0 for no effect and ±100 for the full control effect
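Purified human 12hLO (150 nM final) in 25 mM Hepes, 0.01% Triton X-100, pH 7.0 was preincubated 15 min at room temperature with compound. Then 40 uM arachidonic acid was added, 30 min. Hydroperoxide was read by Fe-XO absorbance ratio 573/405 nm.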
A-T KAP1 phos = candidate therapy for ataxia-telangiectasia. F2112 A-T fibroblasts, KAP-1 phosphorylation AlphaLISA; neocarzinostatin DNA damage 30 min before lysis. Potency, µM (series often up to 57.5 µM), for inactives: at the highest dose activation, usual class: activators. 320,000 tested, 0.19% active; note: potency is the fitted concentration of half-maximal effect; % of control where 0% means no effect; nearly all actives have a fitted effect of over 45% in size
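hTERT-immortalized A-T patient fibroblasts (F2112), 500 cells/well in OPTI-MEM, 1% FBS, got compounds for 60 min, then NCS for 30 min at 37C. Lysates were then assayed for phospho-KAP-1 by AlphaLISA (anti-pKAP1 donor, anti-KAP1 acceptor beads), 6 hr at 25C.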
KCNH2 3.1 inh = KCNH2 3.1 (human) potassium channel inhibition | U2OS KCNH2 3.1, thallium flux FluxOr; hits give low values | activity change, % (tested at about 1.8 µM) | 340,000 tested, 0.95% active | AID 720553;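 active = maximum activity change below -70%; inconclusive = maximum activity change from -70% to -50%; inactive = maximum activity change above -50%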;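 note: thallium influx rate constant from kinetic fluorescence after stimulation buffer; % is set by controls: 0 for no effect and ±100 for the full control effect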
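Thallium flux via FluxOr fluorescence (Red40 quencher, 45 min loading) in U2OS cells virally expressing the KCNH2 3.1 isoform (1.77 x 10^8 /mL virus, overnight at 37 C). Rate constants from 2-min kinetic reads post-stimulation, normalised to positive and negative controls.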
hERG WT inh = KCNH2 (human, wildtype) channel inhibition | activity change, % at 1.84 µM | U2OS, BacMam KCNH2, thallium flux FluxOr; hits give low values | 340,000 tested, 0.37% active | Q12809;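 active = maximum activity change below -70%; inconclusive = maximum activity change between -70% and -50%; inactive = maximum activity change above -50%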; note: % is set by controls: 0 for no effect and ±100 for the full control effect
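U2OS cells transduced with wild-type KCNH2 virus are loaded with FluxOr dye for 45 min, and thallium flux is measured in kinetic reads before and after stimulation buffer. Rate constants are normalized to DMSO controls.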
* hit, by the source's call; u = inconclusive; x = no result shown; [ ] = another dose, or the depositor's remark. Hits are enriched below; roughly 1.8% of the tested compounds scored in any of these assays. Unless noted, calls come from the whole dose curve; as a rule, active = well fitted curve in the direction sought with a large enough effect; inconclusive = small, poorly fitted or top-dose-only effect, or another doubt; inactive = no such curve, though single readings can be large; an effect the other way counts as inactive or inconclusive.

SMILES	12-LOX inh	A-T KAP1 phos	KCNH2 3.1 inh	hERG WT inh
Fc1cccc(/C=C/c2nc3ccccc3o2)c1	-6%	x	x	x
Oc1ccc(Br)cc1/C=N/n1c(COc2ccccc2)n[nH]c1=S	8.9µM*	-1%	25	13
CCOc1ccc(NC(=S)NCCCc2ccccc2)cc1	u	8%	-11	-16
COc1ccc(OC)c(NC(=S)N2CCN(C/C=C/c3ccccc3)CC2)c1	-29%	-5%	-7	0
Cc1cc(C)c(S(=O)(=O)N2CCN(Cc3coc(-c4cccs4)n3)CC2)c(C)c1	4%	x	x	x
O=C(NC1CCCC1)N1CCCN(c2nc3ncccc3o2)CC1	32%[176 µM]	x	x	x
Cn1c(SCC(=O)c2cc3ccccc3o2)nnc1-c1ccccc1	-27%	26%	2	7
Cc1cc(C(=O)N2C[C@@H](F)C[C@H]2C(=O)N2CCc3ccccc3C2)n(C)n1	24%	x	x	x
Cc1ccc(S(=O)(=O)N2CCOCC2)cc1NC(=O)COC(=O)CNC(=O)c1ccccc1	-11%	-3%	-98*	6
Cc1c(Cl)cccc1-c1ccc(C(=O)N2CCN(c3ccc([N+](=O)[O-])cc3)CC2)o1	361%	-8%	-80*	-48
O=C(NCc1ccco1)C1CCN(C(=O)c2ncn3c2COC(c2ccc(F)cc2)C3)CC1 (centres undefined)	17%	x	x	x
Clc1nc2ccccc2cc1-c1nnn(-c2ccccc2Br)n1	u	x	-13	-73*
O=c1cc(CO)oc(CN2CCN(c3ccccc3)CC2)c1O	u	-11%	-3	-12
Cc1ccc(S(=O)(=O)NCC2CCC(C(=O)NCCCOC(C)C)CC2)cc1 (centres undefined)	u	-19%	x	x
Cc1cc(NC(=O)CN2C(=O)NC(c3ccc(Cl)cc3)C3=C2COC3=O)ccc1Br (centres undefined)	8.9µM*	x	x	x
CC(=O)c1c[nH]c(C(=O)NC(c2cccc(F)c2)c2nccn2C)c1 (centres undefined)	22µM*	x	x	x
CC(C)OCCCNC(=O)C1CCC(CNS(=O)(=O)c2ccccc2)CC1 (centres undefined)	7%	-4%	-85*	5
Cc1nc(CCNC(=O)C2CNCCO2)sc1C (centres undefined)	8.9µM*	x	x	x
CC1(c2ccccc2)N(Cc2ccccc2C#N)C(=O)OC12CCN(Cc1ccccc1F)CC2 (centres undefined)	-9%	x	x	x
CCOC(=O)c1cnc(Nc2ccc(OCC)cc2)nc1C	0%	7%	-5	-8
CNC(=S)N/N=C/c1cn(CCOc2cccc(OC)c2)c2ccccc12	35µM*	3%	-11	-1
Cn1c(SC(C(=O)Nc2ccc(F)cc2)c2ccccc2)nc2ccccc21 (centres undefined)	3%	7%	-82*	-9
CC(C)(C)C(c1nc2ccccc2[nH]1)n1c(-c2ccco2)nc2ccccc21 (centres undefined)	-28%	x	x	x
Cc1ccc2nc(SCC(=O)Nc3nonc3N)[nH]c2c1	-2%	4%	8	-9
COc1ccc(C(=O)N2CCCN(S(C)(=O)=O)c3ccccc32)c(C)c1	35%	x	x	x
SMILES	12-LOX inh	A-T KAP1 phos	KCNH2 3.1 inh	hERG WT inh
Nc1nnnn1NCc1cc(Br)ccc1OCc1ccccc1	5%	x	x	x
O=C1COc2ccc(OCc3ccccc3)nc2CN1Cc1ccc(F)cc1	-10%[176 µM]	x	x	x
CCOC(=O)C1CCCN(Cc2nc(N)nc(Nc3ccc(Cl)cc3)n2)C1 (centres undefined)	99%	-4%	u	-9
COc1ccc(NC(=O)CCN2CCN(C/C=C/c3ccccc3)CC2)cc1	u	-2%	-105*	24
CSc1ccc(/C=N/Nc2cccc(Cl)c2)cc1	1.4µM*	x	x	x
O=C(CSc1nc2ccccc2n1CCc1ccccc1)c1ccc(O)c(O)c1	25µM*	-2%	-4	-17
COc1cc(C2C(C(=O)c3cc4ccccc4o3)=C(O)C(=O)N2c2cc(C)on2)cc(OC)c1OC (centres undefined)	10µM*	4%	-19	-7
Fc1ccc(/C=N/Nc2ccc(Cl)c(Cl)c2)cc1	2.2µM*	x	x	x
CCOC(=O)C(=O)Nc1nnc(Cc2ccc(OC)c(OC)c2)s1	-28%	28µM*	8	-16
CC1CN(CC(O)COc2ccc(C#N)cc2)CCN1CC(O)COc1ccc(C#N)cc1 (centres undefined)	u	8%	-102*	-118*
O=C(NC1(O)C(=O)c2ccccc2C1=O)c1ccc(C(F)(F)F)cc1	u	8%	11	1
CCc1cccc(-n2cc(C(=O)N3CCC(NC(=O)OC(C)(C)C)CC3)nn2)c1	36%	x	x	x
CCCN1C(=O)[C@@H]2[C@@H](CCN2C(=O)CSCC(=O)O)N(Cc2cccs2)C1=O	32µM*	x	x	x
COc1cc(/C=N/Nc2nc(=O)[nH]nc2C)ccc1O	9%	-50%	0	-14
